For 95 molecules, inhibition results are on record in PubChem BioAssay AID652010 (The Scripps Research Institute Molecular Screening Center, 2013).

The structures appear in SMILES notation. Among all 370,000 compounds or so, about 4,100 (1.1%) were called active. Shown is part of a subset that was picked to be rich in actives. A number with no mark means an inactive call.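 The calls were made as follows: active = inhibition above the mean over all tested compounds plus 3 SD (cut at about 3.6% in these data); inactive = the rest.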

This assay can be described thus: relief of DAX-1 repression of SF-1 activity – cell-based, luminescence, SF-1 (NR5A1), full-length DAX-1, primary screen (AID 652010).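 Also: 0% = DAX-1 cells with DMSO and 100% = cells lacking DAX-1 with DMSO.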 Conditions: HEK293T StAR-luciferase reporter, SF-1/DAX-1 repression relief; at 6.8 µM; stronger effect = higher value. In general terms: Reporter assays use an easily measured gene product as a stand-in for the process of interest.
`CC(C)c1ccc(C=NNc2ccc([N+](=O)[O-])cn2)cc1`: the inhibition is 4.69% (active).

With `Cc1nc2cc(NCc3cccs3)ccc2n1C`, the inhibition was 2.41%.

In the case of `COC(=O)c1ccc(NC(=S)NN2CCOCC2)cc1`, the inhibition was 1.02%.

With `C=CCN=C1NC(c2ccccc2)C(C(=O)OC)=C(C)N1Cc1ccc(C(F)(F)F)cc1` (stereo not given), the inhibition is -0.62%.

Consider `Cc1cc(Br)ccc1NC(=S)NC1CCCC1`, for which the inhibition is 0.19%.

With `CCOC(=O)N1CCN(C(=O)C2CCN(S(C)(=O)=O)CC2)CC1`, the inhibition was 0.3%.

As to `O=C(CCCCCN1C(=O)C2C3C=CC(C3)C2C1=O)Nc1ccccc1` (stereo not given), the inhibition was 1.39%.

In the case of `CCCC[C@H]1C2CC(OC(=O)NCc3ccccc3)C(C2)[C@H]2CCCCN21` (stereo not given in full), the inhibition is -0.27%.

As for `CCOCCCNC(=O)c1cc2c(=O)n3ccccc3nc2s1`, the inhibition is 0.63%.

Take `C=CCn1c(SCC(=O)NCCCO)nc2sc3c(c2c1=O)CCC3`: the inhibition is 0.03%.

As for `O=C(NCC1CCCO1)c1ccc(S(=O)(=O)Nc2ccc(F)cc2)cc1` (stereo not given), the inhibition was 0.67%.

For `COc1ccc(CN2C/C(=C/c3ccccc3)N3C(=O)C[C@@H](c4ccccc4)N=C23)c(OC)c1`, the inhibition is -0.16%.

Take `CCOC(=O)/C=C/c1ccccc1O`: the inhibition is 0.4%.

As for `C=C(C)C#CC(Cc1ccccc1)N(CC1CC1)/C(N)=N/C(=O)OCc1ccccc1` (stereo not given), the inhibition was -1.59%.

Consider `CC(c1c[nH]c2ccccc12)c1c(-c2ccccc2)n(C)c2ccccc12` (stereo not given), for which the inhibition is -0.37%.

Regarding `CCCCOc1ccc(-c2nnc(-c3ccco3)o2)cc1`, the inhibition was 4.13% (active).

For `Nc1nonc1-n1nnc(C(=O)N/N=C/c2ccc(Cl)cc2)c1-c1ccc2c(c1)OCO2`, the inhibition was 0.01%.

For `O=[N+]([O-])c1ccc2nc(-c3ccccn3)[nH]c2c1`, the inhibition was 3.65% (active).

For `CC[C@]1(O)CC2CN(CCc3c([nH]c4ccccc34)[C@@](C(=O)OC)(c3cc4c(cc3OC)N(C=O)[C@H]3[C@@](O)(C(=O)OC)[C@H](OC(C)=O)[C@]5(CC)C=CCN6CC[C@]43[C@@H]65)C2)C1` (stereo not given in full), the inhibition is 12.9% (active).

In the case of `COC(=O)C[C@@H]1CC[C@@H]2[C@H](COc3ccc(NC(=O)c4cccc(F)c4)cc3C(=O)N2C)O1`, the inhibition is 0.44%.

Take `O=C(N1CCOCC1)N1CC[C@H]2[C@H](CCCN2Cc2ccc(F)cc2)C1`: the inhibition was 0.58%.

For `O=C1CSC2=NCN(c3ccccc3)CN12`, the inhibition was -0.05%.

For `COCCCNC(=O)CN1C(=O)CSc2ccc(S(=O)(=O)N3CCOCC3)cc21`, the inhibition was 0.4%.

On to `O=C(CCc1ccccc1)Nc1ncc([N+](=O)[O-])s1`, for which the inhibition was 4.52% (active).

As to `Cc1cccc(NC(=O)C[C@H]2CC[C@H]3[C@@H](COc4ccc(NC(=O)Nc5ccccc5)cc4C(=O)N3C)O2)c1`, the inhibition is 0%.

In the case of `COc1ccc(S[C@]2(C(=O)N(C)C)CC(=O)N(c3ccc(OC)cc3)[C@@H]2c2ccc(OC)cc2)cc1`, the inhibition is -0.46%.

On to `COc1cc(SC)ccc1C(=O)Nc1nc(C)cs1`, for which the inhibition is -3.74%.

With `O=S1(=O)c2ccc(Br)cc2OC[C@@H](Cc2ccccc2)N1Cc1cn(Cc2ccco2)nn1`, the inhibition is -0.91%.

In the case of `Cc1ccc(CS(=O)Cc2ccc(C(=O)N3CCOCC3)o2)cc1` (stereo not given), the inhibition was -0.29%.

As to `FC(F)(F)c1cccc(Cn2ccc3ccc(-c4ccc5ccn(Cc6ccccc6)c5c4)cc32)c1`, the inhibition was -1.01%.

As to `CCOc1cc(C(=S)N2CCOCC2)ccc1OS(=O)(=O)c1ccc(Br)cc1`, the inhibition was 0.06%.

Turning to `S=C(Nc1ccc(Cl)cc1Cl)N1CCCC1`, the inhibition was 2.27%.

Consider `COc1cccc2cc(C(C)N(CCCN3CCOCC3)C(=O)Nc3ccc(Cl)cc3)oc12` (stereo not given), for which the inhibition is -0.37%.

In the case of `CN(CC(=O)Nc1cccc(F)c1)C(=O)C1CC(=O)N(CCc2ccccc2)C1` (stereo not given), the inhibition is 4.19% (active).

On to `O=C(OC12CCCN(C1)/C(=C/c1ccccc1)C2)c1ccco1` (stereo not given), for which the inhibition was 0.04%.

As for `Cc1ccc(NC(=O)Cc2cccc(F)c2)c(S(=O)(=O)N2CCOCC2)c1`, the inhibition is -1.09%.

Turning to `O=C(CCS(=O)(=O)c1ccccc1)Nc1ccc(Cl)c(Cl)c1`, the inhibition is -0.2%.

For `COC(=O)C1=C(C)N(Cc2ccccc2C(F)(F)F)C(=NCC2CC2)NC1c1cccc(Cl)c1` (stereo not given), the inhibition was 0.1%.

Take `O=S(=O)(c1ccccc1)N1CCC(c2nc3ccccc3o2)CC1`: the inhibition is -0.48%.

For the molecule `Cc1csc(SCC(=O)Nc2sccc2C#N)n1`, the inhibition was 10.3% (active).

As to `CCC(=O)Nc1ccc(C(=O)Nc2cc(C)on2)cc1`, the inhibition was -0.34%.

As for `CCOC(=O)c1cn[nH]c1NC(=S)Nc1ccccc1`, the inhibition was 4.39% (active).

As for `O=C(Nc1ccc2oc(-c3ccccc3F)nc2c1)c1ccco1`, the inhibition is 4.4% (active).

As to `CCCNC(=O)C1CC(=O)N(c2ccc(OCc3ccccc3)cc2)C1` (stereo not given), the inhibition is 5.35% (active).

`COc1ccc(C(=O)COC(=O)C(O)c2ccccc2)c(OC)c1` (stereo not given): the inhibition is 3.84% (active).

Consider `COc1ccc(-c2csc(Cc3nc(O)cs3)n2)cc1`, for which the inhibition is 4.06% (active).

On to `COc1cc(NC(=O)c2ccc(-c3csc(C)n3)cc2)c(OC)cc1Cl`, for which the inhibition is 0.05%.

With `CCn1c2ccccc2c2cc(NC(=O)CSc3nnc(-c4ccccc4)n3-c3ccc(C)cc3)ccc21`, the inhibition is -0.77%.

With `Cn1c(SCC(=O)c2ccccc2)ncc(C(=O)Nc2ccc(F)cc2)c1=O`, the inhibition was 0.92%.

Take `C[C@@H]1ON(C)[C@H]2C[C@H]3c4cc(N5CCOCC5)ccc4CCN3C[C@@H]12`: the inhibition was 0.27%.

Turning to `Cc1cc(OC(=O)NCCc2ccc(F)cc2)ccc1F`, the inhibition is -0.8%.

Regarding `CN1[C@H](Cc2ccccc2)COc2cccc(N3CCSCC3)c2S1(=O)=O`, the inhibition was -1%.

For `O=C(O)C1CCCN1S(=O)(=O)c1ccc(Br)cc1` (stereo not given), the inhibition is 0.15%.

`COC(=O)C1=C(C)N(Cc2ccccc2C(F)(F)F)C(=NCc2ccc(OC)cc2)NC1c1cccc(C(F)(F)F)c1` (stereo not given): the inhibition is -2.23%.

Consider `O=C(Cn1c(=O)sc2ccccc21)Nc1ccc2c(c1)OCCO2`, for which the inhibition is -1.14%.

Take `Cc1ccc(NC(=O)N2c3ccccc3SC2c2ccco2)c(C)c1` (stereo not given): the inhibition is -1.05%.

Take `O=C(Nc1cccc([N+](=O)[O-])c1)N1CCc2ccccc2C1`: the inhibition was 4.21% (active).

As for `NC1=NN(c2cccc(C(=O)O)c2)C(=O)C1`, the inhibition was -0.57%.

For the molecule `COc1ccc(OCc2cc(C(=O)NCC3(C)COC3)no2)c(Cl)c1`, the inhibition is -0.13%.

With `Cc1ccccc1CN1CCCCC(NC(=O)c2cccc(C#N)c2)C1=O` (stereo not given), the inhibition was -1.4%.

Regarding `CCN(CC(=O)Nc1c(F)cccc1F)C(=O)c1ccc(-c2ccccc2)cc1`, the inhibition was 0.8%.

As for `Brc1ccc(COCCc2cn(Cc3ccccc3)c3ccccc23)cc1`, the inhibition is 1.27%.

For the molecule `CC(C)(C)c1ccc(CSc2nnc(-c3cccs3)o2)cc1`, the inhibition was -0.57%.

With `COc1cccc(-c2nc3cc(C)ccc3o2)c1`, the inhibition is 4.5% (active).

In the case of `COc1ccccc1C(=O)CSc1nnc(-c2ccccn2)n1-c1ccccc1`, the inhibition was -0.86%.

For `COc1ccc(CNC(=O)CSc2n[nH]c(N)n2)cc1OC`, the inhibition is -0.05%.

As to `N/C(=N\OC(=O)CCC1CCCCC1)c1ccccn1`, the inhibition is 4.25% (active).

For `Cc1cc(Br)cn2c(Cc3ccccc3C(F)(F)F)c(-c3ccc(Cl)cc3)nc12`, the inhibition was -1.19%.

As to `Cc1ccccc1Nc1nc(N)nc(CSc2ccccc2)n1`, the inhibition is 6.39% (active).

For the molecule `COC1=C[C@H](C(=O)NCCNC(C)=O)[C@H](C)[C@@H](c2ccccc2)CC1=O`, the inhibition is 0.48%.

With `Cc1cc(=O)n(C)c(=O)n1CCCNc1ccccc1`, the inhibition was 0.36%.

Turning to `O=C(Nc1nc2ccc(Cl)cc2s1)c1cc(-c2ccc(Cl)cc2)nc2ccccc12`, the inhibition was 0.51%.

With `O=C(CSc1nnc(COc2ccccc2)n1Cc1ccco1)c1ccc2ccccc2c1`, the inhibition is -1.45%.

As to `CCC(CC)c1nnc(NC(=O)C2=COCCO2)s1`, the inhibition is 1.13%.

In the case of `COc1cccc(C(=O)Nc2ccc3nc4n(c(=O)c3c2)CCCCC4)c1`, the inhibition was -0.05%.

Consider `Cc1sc2ncnc(N3CCC(C(=O)NNC(=O)c4ccc(F)cc4)CC3)c2c1C`, for which the inhibition was -3.62%.

Turning to `COc1cc2c(cc1OC)/C(=C/C(=O)c1ccc(NC(C)=O)cc1)NCC2`, the inhibition was -0.03%.

As for `C[C@H]1CCC/C=C/C(=O)c2c(O)cc(O)cc2CC(=O)O1`, the inhibition was -6.29%.

As to `COc1cc(NC(=O)C2CCCN(S(=O)(=O)c3ccc(C(C)(C)C)cc3)C2)cc(OC)c1` (stereo not given), the inhibition is 0.97%.

As to `CN1CCN(C(=O)c2ccc(-c3ccc(Br)cc3)o2)CC1`, the inhibition is 4.56% (active).

For the molecule `Cc1cc(N)n2nc(-c3ccc(C(C)(C)C)cc3)cc2n1`, the inhibition was 5.95% (active).

Take `Cc1csc(NC(=O)Nc2ccccc2[N+](=O)[O-])n1`: the inhibition was 4.06% (active).

Consider `COc1ccc(/C=C/c2c(-c3cccc(C)c3)oc3ccc(-c4ccc5c(c4)OCO5)cc23)cc1`, for which the inhibition is -0.02%.

Consider `COc1cc(CO)ccc1OCC(=O)Nc1cccc2ccccc12`, for which the inhibition is -3.43%.

In the case of `S=C1NC(c2ccccc2)=NCN1c1ccc(Br)cc1`, the inhibition was 0%.

Consider `O=C1C(=O)N(c2ccccc2)C(c2ccccc2)C1c1ccccc1` (stereo not given), for which the inhibition is -0.52%.

As for `CCOC(=O)c1ccc(NC(=O)c2ccc(NC(=O)C3CCCO3)cc2)cc1` (stereo not given), the inhibition was -1.16%.

As to `CC(C)(C)OC(=O)NCc1cc(F)ccc1/C=C/S(=O)(=O)NCCc1ccccc1`, the inhibition is -0.93%.

Take `CC(c1ccc(N)cc1)c1cn(C)c2ccccc12` (stereo not given): the inhibition was -0.01%.

For `C/C(=N\NC(=O)c1ccccc1F)c1ccccn1`, the inhibition was 6.14% (active).

In the case of `CCNC(=O)c1cccc(NC(=O)C2CC(=O)N(CCc3ccccc3)C2)c1` (stereo not given), the inhibition was 0.37%.

In the case of `CCOc1cccc(C(=O)Nc2cnn(Cc3ccccc3)c2)c1`, the inhibition is -0.67%.

As for `CN1CCCc2nc(-c3ccccc3)ccc21`, the inhibition was 1.43%.

`COC(=O)[C@]12C[C@H](CC(=O)N3CCOCC3)C(=O)N(Cc3ccc(Cl)cc3Cl)C1=C[C@H](COCc1ccccc1)O[C@@H]2C`: the inhibition is -0.57%.

For the molecule `O=C(NCCC1=CCCCC1)C1CCN(S(=O)(=O)c2ccc(Cl)s2)CC1`, the inhibition was 0.02%.

Usually inhibition stands for the relative decrease from the control value, in per cent.
